# Measured values taken from PubChem BioAssay.
# Activity calls are given as the source filed them.
# How the values were obtained:
# [1] = optical density shifts of acrAB sulA E. coli – strain DRC41, OD650, 48 h, E. coli filamentation inducer project, primary screen (AID 1152); conditions: higher = more signal, called active from +8 up or from −8 down;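 also: E. coli MC1000 strain DRC41 lacking acrAB efflux pump and sulA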
# [2] = probe aLefty1 binding on compound microarray – biochemical, small-molecule microarray, 635/667 nm fluorescence, primary screen (AID 1153); conditions: higher = more signal;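 also: score merges spot fluorescence with signal-to-noise ratio from the scanned slide images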
# [3] = plasmodial surface anion channel blockers, osmotic lysis – cell-based, P. falciparum Indochina, OD700, 1 h, primary screen (AID 1154); conditions: P. falciparum Indochina infected RBC osmotic lysis, higher = more signal, called active from +8 up or from −8 down
# [4] = plasmodial surface anion channel blockers, osmotic lysis – cell-based, P. falciparum Indochina, OD700, 2 h, primary screen (AID 1155);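 also: lysis reports solute entry through the parasite surface anion channel PSAC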; conditions: P. falciparum Indochina infected erythrocytes, higher = more signal, called active from +8 up or from −8 down
# [5] = changes in parasitized red cell lysis, either direction – P. falciparum Indochina, OD700, 3 h, PSAC antagonist project, primary screen (AID 1156); conditions: P. falciparum-infected erythrocytes, osmotic lysis, higher = more signal, called active from +8 up or from −8 down
# [6] = plasmodial surface anion channel blockers, osmotic lysis – cell-based, P. falciparum Indochina, OD700, 18 h, primary screen (AID 1157); conditions: P. falciparum Indochina infected erythrocytes, osmotic lysis OD700, 18 h; higher = more signal, called active from +8 up or from −8 down
# [7] = S6 kinase pathway phospho-S6 level changes – cell-based, A549, cytoblot, luminescence, serum-stimulated, primary screen (AID 1158); conditions: 5 h, higher = more signal;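 also: serum-stimulated A549 lung adenocarcinoma cells; signal is phosphorylated S6 detected by cytoblot immunostaining with HRP secondary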
# [8] = biological target: NADPH oxidase 2 (Homo sapiens) (UniProt P04839); assay: compounds shifting NOX2 Amplex Red fluorescence – cell-based, HEK293-NOX2, PMA-stimulated, NOX inhibitor project, primary screen (AID 1159); conditions: 45 min, higher = more signal, called active from +8 up or from −8 down; also: test concentration not given here
# Chain of NADPH oxidase 2 (Homo sapiens) (P04839 whole entry, looked up): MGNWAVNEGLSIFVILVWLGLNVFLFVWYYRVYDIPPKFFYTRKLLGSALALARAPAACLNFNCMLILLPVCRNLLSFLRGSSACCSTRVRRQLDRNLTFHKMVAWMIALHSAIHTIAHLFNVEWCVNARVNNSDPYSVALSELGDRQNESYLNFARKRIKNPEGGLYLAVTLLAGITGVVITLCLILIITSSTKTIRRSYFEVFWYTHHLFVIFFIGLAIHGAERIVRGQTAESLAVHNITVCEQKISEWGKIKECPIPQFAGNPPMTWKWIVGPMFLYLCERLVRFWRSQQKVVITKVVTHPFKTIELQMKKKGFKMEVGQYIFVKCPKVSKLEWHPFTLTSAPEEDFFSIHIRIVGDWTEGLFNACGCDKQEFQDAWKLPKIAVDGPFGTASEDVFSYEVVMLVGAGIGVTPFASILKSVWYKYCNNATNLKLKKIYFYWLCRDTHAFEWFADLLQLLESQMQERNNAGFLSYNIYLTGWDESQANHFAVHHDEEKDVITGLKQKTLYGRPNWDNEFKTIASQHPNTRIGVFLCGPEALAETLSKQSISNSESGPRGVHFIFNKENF
# [9] = biological target: NADPH oxidase 4 (Homo sapiens) (UniProt Q9NPH5); assay: compounds shifting NOX4 Amplex Red fluorescence – cell-based, HEK293-NOX4, tetracycline-induced, NOX inhibitor project, primary screen (AID 1160); conditions: HEK293-NOX4, Amplex Red H2O2 fluorescence, 45 min; higher = more signal, called active from +8 up or from −8 down
# Chain of NADPH oxidase 4 (Homo sapiens) (Q9NPH5 whole entry, looked up): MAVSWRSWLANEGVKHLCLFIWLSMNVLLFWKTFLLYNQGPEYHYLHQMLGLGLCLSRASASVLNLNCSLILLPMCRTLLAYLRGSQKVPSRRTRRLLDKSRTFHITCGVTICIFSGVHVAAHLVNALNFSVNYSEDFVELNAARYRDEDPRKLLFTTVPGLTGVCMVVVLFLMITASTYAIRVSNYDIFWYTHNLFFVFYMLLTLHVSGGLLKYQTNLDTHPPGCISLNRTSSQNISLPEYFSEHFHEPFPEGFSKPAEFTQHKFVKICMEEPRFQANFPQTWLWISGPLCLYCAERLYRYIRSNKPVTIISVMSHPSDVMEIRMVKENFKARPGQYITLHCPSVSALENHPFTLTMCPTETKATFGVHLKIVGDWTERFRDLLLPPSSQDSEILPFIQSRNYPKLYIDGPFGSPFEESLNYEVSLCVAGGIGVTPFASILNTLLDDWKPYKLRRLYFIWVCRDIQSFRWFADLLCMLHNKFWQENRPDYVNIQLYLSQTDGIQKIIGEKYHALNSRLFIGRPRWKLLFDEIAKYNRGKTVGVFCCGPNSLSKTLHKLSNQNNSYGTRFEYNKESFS
# [10] = biological target: NADPH oxidase 5 (Homo sapiens) (UniProt Q96PH1); assay: compounds shifting NOX5 Amplex Red fluorescence – cell-based, HEK293-NOX5, NOX inhibitor project, primary screen (AID 1161); conditions: HEK293-NOX5, ionomycin, 45 min, higher = more signal
# Chain of NADPH oxidase 5 (Homo sapiens) (Q96PH1 whole entry, looked up): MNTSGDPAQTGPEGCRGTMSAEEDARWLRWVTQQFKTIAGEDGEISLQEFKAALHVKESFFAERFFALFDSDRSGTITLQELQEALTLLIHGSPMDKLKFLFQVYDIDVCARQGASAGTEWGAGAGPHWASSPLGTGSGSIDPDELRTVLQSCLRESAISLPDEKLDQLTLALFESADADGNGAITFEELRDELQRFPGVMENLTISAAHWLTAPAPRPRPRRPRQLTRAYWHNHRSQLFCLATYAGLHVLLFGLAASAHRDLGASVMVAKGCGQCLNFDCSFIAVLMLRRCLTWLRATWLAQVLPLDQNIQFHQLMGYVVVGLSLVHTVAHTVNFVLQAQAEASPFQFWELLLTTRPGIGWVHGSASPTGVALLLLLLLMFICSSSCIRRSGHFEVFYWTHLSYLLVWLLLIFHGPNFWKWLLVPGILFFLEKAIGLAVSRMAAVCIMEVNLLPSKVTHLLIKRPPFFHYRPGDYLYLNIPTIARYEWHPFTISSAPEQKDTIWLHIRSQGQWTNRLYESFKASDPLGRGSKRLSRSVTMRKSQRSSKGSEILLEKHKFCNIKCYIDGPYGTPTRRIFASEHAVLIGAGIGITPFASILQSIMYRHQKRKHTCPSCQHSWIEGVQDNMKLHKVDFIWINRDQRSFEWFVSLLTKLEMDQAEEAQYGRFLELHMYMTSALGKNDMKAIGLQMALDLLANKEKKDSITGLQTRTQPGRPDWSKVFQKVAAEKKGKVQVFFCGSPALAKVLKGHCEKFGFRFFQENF
# [11] = compound effects on lung adenocarcinoma cell viability – A549, calcein-AM fluorescence, 48 h, basal, profiling panel (AID 1162); conditions: higher = more signal; also: test concentration not given here
# [12] = compound effects on differentiated 3T3-L1 adipocyte viability – cell-based, 3T3-L1 adipocytes, calcein-AM fluorescence, 48 h, basal, profiling panel (AID 1163); conditions: 3T3-L1 adipocytes viability, higher = more signal; also: test concentration not given here
# [13] = compound effects on hepatocellular carcinoma cell viability – HepG2, calcein-AM fluorescence, 48 h, basal, profiling panel (AID 1164); conditions: higher = more signal; also: test concentration not given here
# [14] = compound effects on multiple myeloma cell viability – MM1S, calcein-AM fluorescence, 48 h, basal, profiling panel (AID 1165); conditions: higher = more signal; also: test concentration not given here
# [15] = calcein-AM signal in unstimulated myeloma cells – cell-based, calcein-AM fluorescence, 48 h, PK04 Diversity Set, profiling panel (AID 1166); conditions: RPMI8226 myeloma viability, higher = more signal;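 also: cells grown under basal conditions without added stimulus; test concentration not given here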
# [16] = JC-1 mitochondrial signal, unstimulated HepG2 cells – cell-based, JC-1 fluorescence, 24 h, 100 nL compound, profiling panel (AID 1167); conditions: HepG2 mitochondrial potential, higher = more signal; also: test concentration not given here
# [17] = JC-1 mitochondrial signal, unstimulated adipocytes – cell-based, JC-1 fluorescence, 3T3-L1 adipocytes, 24 h, 100 nL compound, profiling panel (AID 1168); conditions: JC-1 mitochondrial fluorescence, higher = more signal, called active from +8 up or from −8 down; also: test concentration not given here
# [18] = JC-1 mitochondrial signal, unstimulated myeloma cells – cell-based, JC-1 fluorescence, RPMI8226, 24 h, 100 nL compound, profiling panel (AID 1169); conditions: JC-1 mitochondrial potential fluorescence, higher = more signal; also: test concentration not given here
# [19] = JC-1 mitochondrial signal, unstimulated MM1S myeloma – cell-based, JC-1 fluorescence, 24 h, 100 nL compound, profiling panel (AID 1170); conditions: MM1S mitochondrial potential, higher = more signal; also: test concentration not given here
# [20] = resazurin metabolic signal in A549 cells – cell-based, resazurin fluorescence, 24 h, PK04 Diversity Set, profiling panel (AID 1171); conditions: A549 viability, higher = more signal, called active from +8 up or from −8 down; also: test concentration not given here
SMILES,z-score [1],composite z-score [2],z-score [3],z-score [4],z-score [5],z-score [6],z-score [7],z-score [8],z-score [9],z-score [10],z-score [11],z-score [12],z-score [13],z-score [14],z-score [15],z-score [16],z-score [17],z-score [18],z-score [19],z-score [20]
COc1ccc(-c2ccc3c(n2)CCCN3CC(O)CN2CCCc3nc(C)c(C)cc32)cc1 (stereo not given),0.125 (inactive),0.864,5.76 (inactive),0.894 (inactive),0.661 (inactive),0.0758 (inactive),-0.0509,1.05 (inactive),-0.305 (inactive),-1.35,-0.389,-0.943,0.151,0.676,-0.158,1.58,-0.205 (inactive),-0.108,-0.975,-0.542 (inactive)
CC(=O)OC[C@H]1O[C@H](CCON=C(C)CCN2CCc3nc(-c4ccccc4)c(-c4ccccc4)cc3C2)C=C[C@@H]1OC(C)=O,-0.132 (inactive),0.0446,2.65 (inactive),0.452 (inactive),0.676 (inactive),0.148 (inactive),-0.166,-2.87 (inactive),-0.455 (inactive),-2.78,0.396,0.235,0.2,-2.16,0.091,-0.273,-1.4 (inactive),0.168,-0.594,0.783 (inactive)
CN1C(=O)C2C=CC(C(O)c3ccc(Br)cc3)N(N(c3ccccc3)c3ccccc3)C2C1=O (stereo not given),-1.19 (inactive),0.446,15.4 (active),3.08 (inactive),0.948 (inactive),1.76 (inactive),-0.0423,1.2 (inactive),0.184 (inactive),0.24,1.78,-0.658,1.37,0.0222,-0.574,0.232,-1.07 (inactive),0.343,-0.654,-0.335 (inactive)
CC(CCN1CCc2nc(-c3ccccc3)c(-c3ccccc3)cc2C1)=NOC[C@@H](C)[C@H](OCc1ccccc1)C(C)C,-0.268 (inactive),-0.0464,1.43 (inactive),1.03 (inactive),1.21 (inactive),0.637 (inactive),0.116,0.837 (inactive),-1.74 (inactive),-0.578,0.474,0.503,0.488,-0.637,-1.89,1.76,-0.479 (inactive),0.161,-0.38,-0.611 (inactive)
[N-]=[N+]=NCc1ccccc1[C@@H]1OC(c2ccc(OCCCO)cc2)=N[C@]1(Cc1ccccc1)C(=O)N1CCOCC1,0.854 (inactive),0.904,16.7 (active),2.9 (inactive),2.49 (inactive),1.01 (inactive),0.131,-1.85 (inactive),-0.253 (inactive),-1.21,0.307,0.146,1.45,-1.2,-0.275,0.787,1.05 (inactive),-1.39,-1.13,-1.14 (inactive)
O=C(NN=C1C[C@@H](O)[C@@H](O)[C@@H]2[C@@H]3C(=O)N(c4cccc(Oc5ccccc5)c4)C(=O)[C@@H]3CC[C@@H]12)OCc1ccccc1,-0.385 (inactive),0.101,2.57 (inactive),0.237 (inactive),1.09 (inactive),0.0572 (inactive),-0.818,1.05 (inactive),-2.06 (inactive),0.134,0.359,0.51,-0.492,-0.0408,-0.238,-0.659,-0.0191 (inactive),0.682,0.615,0.413 (inactive)
CC(=O)OC[C@H]1O[C@H](CCON=C(C)CCC(=O)OC[C@H]2O[C@H](C#Cc3ccccc3)C=C[C@@H]2Oc2ccc(C)cc2)C=C[C@@H]1OC(C)=O,0.604 (inactive),0.28,8.85 (active),1.43 (inactive),1.02 (inactive),0.931 (inactive),-0.987,-0.772 (inactive),0.384 (inactive),-1.64,-0.572,0.442,0.229,-2.77,-2.73,-0.797,-0.942 (inactive),-0.199,-0.738,0.016 (inactive)
CC(=O)OC[C@H]1O[C@H](CC=NOC[C@@H](C)[C@H](OCc2ccccc2)C(C)C)C=C[C@@H]1OC(C)=O,-0.0083 (inactive),-0.101,1.25 (inactive),0.766 (inactive),0.712 (inactive),0.343 (inactive),-0.0212,-0.401 (inactive),-0.344 (inactive),-2.35,-0.878,-0.612,-1.02,-0.886,0.128,-0.713,-1.71 (inactive),1.17,-0.482,0.286 (inactive)
C=CCN1C(=O)[C@]2(O[C@H](CCn3cc(CCO)nn3)[C@@H]([Si](C)(C)c3ccc(OC)cc3)[C@@H]2C)c2cc(N3CCOC3=O)ccc21,-0.902 (inactive),0.0509,6.82 (inactive),0.536 (inactive),-0.5 (inactive),0.376 (inactive),0.199,0.111 (inactive),3.32 (inactive),1.57,0.0694,0.654,-0.316,-2.64,-1.37,0.464,-0.0813 (inactive),-0.585,-0.539,0.333 (inactive)
C=CCC(OC(C)=O)[C@@H]1[C@@H](N(Cc2cc3ccccc3o2)C(=O)Cc2ccc(F)cc2)c2cc(OCCCO)ccc2N1C(=O)Cc1ccc(OC)cc1 (stereo not given in full),-0.778 (inactive),-0.06,1.05 (inactive),0.172 (inactive),-0.67 (inactive),-0.133 (inactive),-0.597,0.2 (inactive),0.727 (inactive),-0.743,-0.382,0.569,0.585,-0.0962,0.228,1.16,-0.0927 (inactive),0.774,-0.208,0.331 (inactive)
CC(C)CON=C1C[C@@H](O)[C@@H](O)[C@@H]2[C@@H]3C(=O)N(Cc4ccccc4)C(=O)[C@@H]3CC[C@@H]12,0.102 (inactive),0.148,0.252 (inactive),0.227 (inactive),0.65 (inactive),-0.0378 (inactive),0.524,1.39 (inactive),0.387 (inactive),-0.0393,-0.785,0.449,-0.946,0.479,-0.129,0.173,-0.272 (inactive),-0.313,-0.659,0.676 (inactive)
C=C(CCCC)C(=O)CC[C@@H](OC(C)=O)c1cccc(OCCO)c1,-0.462 (inactive),-0.101,2.82 (inactive),1.81 (inactive),-1.27 (inactive),0.822 (inactive),0.0149,-1.14 (inactive),-1.3 (inactive),-3.02,-0.985,-1.33,-2.45,-2.53,-2.28,-0.974,-0.673 (inactive),0.452,-0.238,-0.713 (inactive)
[N-]=[N+]=Nc1ccccc1C[C@@]1(C(N)=O)N=C(c2ccc(OCCCO)cc2)O[C@@H]1c1ccccc1,-0.307 (inactive),0.506,27.3 (active),22.4 (active),2.73 (inactive),2.47 (inactive),1.4,-2.2 (inactive),0.249 (inactive),-1.75,-0.391,1.73,-0.515,-2.86,-2.94,0.57,-0.433 (inactive),-0.778,-0.988,-0.732 (inactive)
CS(=O)(=O)CCOC(=O)C1=CC(CCCO)=CC(c2cccs2)N(Cc2cccc(OC(F)(F)F)c2)C=C1C(=O)OCCS(C)(=O)=O (stereo not given),-0.697 (inactive),0.217,6.83 (inactive),1.56 (inactive),0.813 (inactive),0.969 (inactive),-0.0175,-0.895 (inactive),-1.15 (inactive),-2.09,0.0985,0.783,0.464,-3.28,-3.74,0.423,-0.268 (inactive),-0.662,-1,-0.284 (inactive)
COCCCNC(=O)[C@@]1(Sc2ccc(C)cc2)CC(=O)N(Cc2ccccc2)[C@@H]1c1ccc(CO)cc1I,0.613 (inactive),0.337,4.55 (inactive),0.831 (inactive),0.533 (inactive),0.377 (inactive),0.505,1.26 (inactive),-0.666 (inactive),1.26,1.17,0.422,0.264,-2.37,-1.94,0.735,-0.253 (inactive),-0.617,-1.47,0.491 (inactive)
COc1ccccc1CN1C(=O)c2ccccc2[C@@H](C(=O)NCC(F)(F)F)[C@@H]1c1ccc(CO)cc1,1.22 (inactive),-0.242,2.54 (inactive),0.346 (inactive),-0.114 (inactive),0.547 (inactive),-0.189,0.629 (inactive),0.732 (inactive),-0.0947,1.4,-0.467,1.67,-0.127,1.04,1.62,0.913 (inactive),0.28,-0.684,0.633 (inactive)
C[C@@H]1C=CCC(=O)OC[C@H](C)C(=O)N[C@@H](C)C(=O)OC1,0.811 (inactive),-0.0104,0.378 (inactive),0.371 (inactive),0.623 (inactive),0.342 (inactive),-0.276,-0.727 (inactive),0.527 (inactive),0.619,0.195,-0.112,-0.532,-0.131,-0.275,0.391,-0.871 (inactive),-0.0436,-1.26,0.156 (inactive)
CC(C)CON=C1[C@H]2CCn3c(=O)n(-c4ccccc4)c(=O)n3[C@H]2[C@H](O)[C@@H]2O[C@H]12,0.424 (inactive),-0.105,0.175 (inactive),-0.2 (inactive),0.0794 (inactive),0.0344 (inactive),0.0305,-5.13 (inactive),0.018 (inactive),0.407,-0.464,0.322,0.332,0.456,-1.2,-0.174,-0.0969 (inactive),-0.385,-0.209,-0.829 (inactive)
